Source: PubChem BioAssay (The Scripps Research Institute Molecular Screening Center)
This is a sample that favours compounds with a hit; in the whole collection about 1.3% have one here.
Fam108B counter: counter-screen for RBBP9 inhibitors: inhibitors of mouse Fam108B. recombinant Fam108B, FP-Rh probe fluorescence polarization. inhibition, % at 9.51 µM. 300,000 tested, 0.33% active;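 active means inhibition above the screen mean inhibition plus 3 SD, computed separately per campaign, cut at about 18% in these data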;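 further: inhibitors lower polarization as less probe binds the enzyme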
PME-1 primary: blocks human protein phosphatase methylesterase 1; Q9Y570; recombinant PME-1, FP-Rh probe fluorescence polarization; inhibition, % at 5.9 µM; 320,000 tested, 0.53% active; AID 2130;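 active means inhibition above the campaign mean of all compounds plus 3 SD, cut at about 26% in these data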;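 further: competitive labeling of PME-1 active site by serine hydrolase directed probe; 0% = PME-1 with DMSO and 100% = wells lacking PME-1 enzyme; inhibitors block probe labeling so polarization falls and inhibition rises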
PREPL inh: inhibitors of human prolyl oligopeptidase-like enzyme PREPL. recombinant PREPL, fluorescence polarization activity-based probe. 320,000 tested, 0.68% active. inhibition, % at 5.96 µM. Q4J6C6. AID 2751;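 further: 0% = enzyme with DMSO and 100% = wells lacking enzyme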
LYPLA1 counter: counter-screen for PME1 inhibitors: inhibitors of human LYPLA1; recombinant LYPLA1, FP-Rh probe fluorescence polarization; inhibition, % at 5.9 µM; 320,000 tested, 0.16% active; AID 2174;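 active means inhibition above the mean of all tested compounds plus 3 SD, set per campaign, cut at about 14% in these data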;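 further: inhibitors block serine hydrolase probe labeling of LYPLA1 so polarization falls; 0% = enzyme with DMSO and 100% = wells lacking LYPLA1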
LYPLA2 counter: blocks human lysophospholipase 2, a PME1 counter-screen; O95372; recombinant LYPLA2, FP-Rh probe fluorescence polarization; inhibition, % at 5.9 µM; 320,000 tested, 0.38% active;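 active means inhibition above the screen-wide mean plus 3 SD, limit set per campaign, cut at about 26% in these data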;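 further: 0% = LYPLA2 with DMSO and 100% = wells lacking LYPLA2 enzyme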
PREPL inh cf: confirmation of human PREPL enzyme inhibitors; shares compounds with PREPL inh; recombinant PREPL, fluorescence polarization activity probe; inhibition, % at 5.96 µM; 2,000 tested, 67% active; AID 2803;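 further: 0% = protein with DMSO and 100% = wells lacking protein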
Numbers without * were called inactive; · = no result shown. Unless noted, no stated cut-off is given here; in the data, active means inhibition above about 43%; inactive means the rest.

SMILES	Fam108B counter	PME-1 primary	PREPL inh	LYPLA1 counter	LYPLA2 counter	PREPL inh cf
COc1cc(OC)c(OC)cc1CNCCc1ccc2c(c1)OCO2	8	1	-6	-1	3	·
C=CCN1C(=O)c2ccccc2Sc2ccc(C(=O)N3CCC4(CC3)OCCO4)cc21	4	-1	-7	-1	6	·
O=C(c1ccc2c(c1)N(Cc1ccccc1)CCS2)N1CCC2(CC1)OCCO2	0	7	58*	5	2	55*
CN1C[C@H](CNC(=O)OCc2ccccc2)C[C@@H]2c3cccc4c3c(cn4C)C[C@H]21	2	2	64*	0	3	61*
Cc1ccc(N)cc1N	·	-4	54*	-1	3	4
C=CCn1c(O)c(C(CC)=NCc2ccc3c(c2)OCO3)c(=O)[nH]c1=O	2	2	55*	0	3	53*
Cc1ccc(OCC(=O)N2CCN(C3CCC(c4ccccc4)CC3)CC2)cc1 (centres undefined)	-5	-4	5	7	24	·
Brc1ccc(-[n+]2c(-c3ccccc3)cc(-c3ccccc3)cc2-c2ccccc2)cc1	-2	3	56*	4	-1	56*
COc1ccc2[nH]c(C)c(CCNCc3cn(C)c4ccccc34)c2c1	·	1	70*	-2	-3	54*
CCN1C[C@]2(COC(=O)c3ccccc3N)CC[C@H](OC)C34[C@@H]5C[C@H]6[C@H](OC)[C@@H]5[C@](O)(C[C@@H]6OC)[C@@](O)([C@H]13)[C@@H](OC)[C@@H]42	-1	0	53*	0	5	46*
CN(C)C(=O)O/N=C(\N)COc1ccc(C(C)(C)C)cc1	-2	6	-1	0	-4	·
CCN(CC)c1ccc(CN2CC=C(c3ccc(F)cc3)CC2)cc1	-2	4	46*	-1	-3	37
C=CCn1c(O)c(C(C)=NCCc2c[nH]c3ccccc23)c(=O)[nH]c1=O	1	0	49*	-3	2	48*
O=P1(Oc2ccccc2)OCCCS1 (centres undefined)	-2	1	0	2	3	·
Cc1ccc(-c2cc(-c3ccc(C)cc3)[n+](-c3ccc(C(=O)O)cc3)c(-c3ccc(C)cc3)c2)cc1	-1	6	2	4	6	·
CC1=NN=C(c2ccc(N)cc2)c2cc3c(cc2C1)OCO3	4	1	9	-4	-9	·
CCCCn1c(O)c(C(CC)=NCc2ccc3c(c2)OCO3)c(=O)[nH]c1=O	1	-4	49*	-4	12	49*
COc1ccc(/C=N\N=C(N)N)cc1	1	-1	-2	4	4	·
CN1C2c3ccccc3C3C4c5ccccc5C(C31)C(C2[N+](=O)[O-])N4C (centres undefined)	0	6	5	1	3	·
Oc1ccccc1-[n+]1c(-c2ccccc2)cc(-c2ccccc2)cc1-c1ccccc1	-5	2	-6	-3	-1	·
COC(=O)C1=C(c2ccc(OC)c(OC)c2)C[C@@H]2CC[C@H]1N2C(=O)NCc1cccc2ccccc12	·	3	2	3	1	·
COC(=O)[C@@H]1C[C@@]1(C)[C@@H](NP(=O)(c1ccccc1)c1ccccc1)c1ccccc1	-2	8	48*	2	0	56*
CC1CCCCC1NC1CCN(C)CC1 (centres undefined)	-4	3	0	-4	-1	·
COc1ccc2[nH]c3c(c2c1)CCN=C3C	2	4	82*	-6	-4	41
O=C(COc1ccc(Cl)cc1)N(c1ccc(Cl)cc1)C1CN2CCC1CC2 (centres undefined)	2	2	5	1	11	·
CCCC[C@@H](C)C[C@@H](C)C(=O)N(C)[C@@H](CC(C)C)C(=O)N[C@H](C(=O)N(C)[C@H](C(=O)N1C[C@@H](O)C[C@H]1C(=O)N1C(=O)C=C[C@@H]1C)C(C)C)C(C)OC(C)=O (some centres undefined)	·	·	50*	·	·	48*
